Measurements: PubChem BioAssay AID1159580 (chemical genetic matrix, 2015)
The campaign covered roughly 5,500 compounds. About 2,000 (36%) were called active. Roughly 18% stayed inconclusive and do not appear here. No stated cut-off is given here; in the data, active means normalized growth mostly below about 0.91 (no sharp cut-off); inconclusive means no clear call, values can overlap the other calls; inactive means mostly above about 0.92. This is one part of the list.

Assay: chemical genetic growth profiling, strain panel (AID 1159580);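 further: tested at 20 µM; growth read once vehicle control cultures reached saturation at 30 °C; 1 = growth at the plate median or of vehicle wells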
Conditions: S. cerevisiae deletion strains, growth OD
[1] = locus YAL040C, strain CLN3, stronger effect = lower value
[2] = locus YDR363W, strain ESC2, stronger effect = lower value
[3] = locus YER002W, strain NOP16, stronger effect = lower value
[4] = locus YNL175C, strain NOP13, stronger effect = lower value
[5] = locus YNL197C, strain WHI3, stronger effect = lower value
[6] = locus YNL224C, strain SQS1, stronger effect = lower value
[7] = locus YOR083W, strain WHI5 (second series), stronger effect = lower value

Measured: normalized growth

O=C(O)[C@H]1NCCC[C@H]1C(=O)O
inactive: [1] 1.06 | locus YCL061C, strain MRC1 (second series), stronger effect = lower value 0.986 | locus YDR150W, strain NUM1, stronger effect = lower value 1.01 | [2] 0.991 | [3] 0.993 | locus YMR263W, strain SAP30, stronger effect = lower value 0.99 | locus YMR307W, strain GAS1, stronger effect = lower value 0.991 | locus YNL128W, strain TEP1, stronger effect = lower value 0.994 | [4] 1 | [5] 0.982 | [6] 0.999 | [7] 0.984 | locus YPL055C, strain LGE1, stronger effect = lower value 1 | locus YPL241C, strain CIN2, stronger effect = lower value 0.996

N[C@@H](CS(=O)O)C(=O)O
inactive: [1] 0.98 | [2] 1.01 | [3] 0.98 | locus YGR078C, strain PAC10, stronger effect = lower value 1.01 | locus YGR229C, strain SMI1, stronger effect = lower value 0.954 | [4] 0.987 | [5] 1.02 | [6] 1.02 | [7] 1.02

C=C1CC2C3C=C(C)C4=CC(=O)CC[C@]4(C)C3CC[C@]2(C)[C@@]1(OC(C)=O)C(C)=O (stereo partly specified)
inactive: locus YHR030C, strain SLT2, stronger effect = lower value 0.955 | locus YHR079C, strain IRE1, stronger effect = lower value 0.933 | locus YJL095W, strain BCK1, stronger effect = lower value 0.955 | locus YJR066W, strain TOR1, stronger effect = lower value 0.922 | locus YLR113W, strain HOG1, stronger effect = lower value 0.92 | locus YNL183C, strain NPR1, stronger effect = lower value 0.876 | locus YOR231W, strain MKK1, stronger effect = lower value 0.955 | locus YPL256C, strain CLN2, stronger effect = lower value 0.916
